This is a sample that favours compounds with a hit; in the whole collection about 5.6% have one here.
PHOSPHO1 block: blocks human PHOSPHO1 phosphatase activity | AID 1565 | recombinant PHOSPHO1, absorbance phosphatase assay | hit rate 1.1% among 290,000 | inhibition, % at 13.3 µM; in the data active = inhibition above about 60%
Target sequence (Q8TCT1 whole entry, looked up): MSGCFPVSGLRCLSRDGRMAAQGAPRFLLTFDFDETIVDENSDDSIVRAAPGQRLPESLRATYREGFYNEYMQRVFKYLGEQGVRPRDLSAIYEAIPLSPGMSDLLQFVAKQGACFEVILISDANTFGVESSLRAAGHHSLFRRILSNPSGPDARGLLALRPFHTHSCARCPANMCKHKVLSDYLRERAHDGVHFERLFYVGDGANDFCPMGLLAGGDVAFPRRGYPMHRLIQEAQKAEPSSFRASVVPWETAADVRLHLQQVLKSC
H9c2 protect: protects H9c2 cardiomyocytes from peroxide injury. H2O2 injury protection, ATPLite, 2 h. protection from H2O2 cell death, % at 20 µM. hit rate 0.63% among 360,000. AID 588492;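 active = compounds giving at least 50% protection of heart cells from peroxide-induced death in the single-dose screen, raw or plate-pattern-corrected value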;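 also: 0% = DMSO wells with peroxide and 100% = DMSO wells without peroxide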
ALR H2O2 inh: blocks human ALR sulfhydryl oxidase activity; P55789; inhibition, % (no concentration beside the values); purified ALR, DTT oxidation, H2O2 HRP-luminol luminescence; hit rate 3.8% among 290,000; AID 485317;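 active = mean replicate inhibition above about 79%, with every replicate also reaching it, limit read from the data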
Target sequence (P55789 whole entry, looked up): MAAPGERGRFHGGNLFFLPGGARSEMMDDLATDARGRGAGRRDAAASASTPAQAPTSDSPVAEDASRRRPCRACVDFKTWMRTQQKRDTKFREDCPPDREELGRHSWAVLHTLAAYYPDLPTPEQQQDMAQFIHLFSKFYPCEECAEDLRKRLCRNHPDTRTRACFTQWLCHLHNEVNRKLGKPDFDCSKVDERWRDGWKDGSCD
PfG6PD inh: PfG6PD (Plasmodium falciparum) enzyme inhibition; PfGluPho enzyme, NADPH resazurin-diaphorase fluorescence; inhibition, % at 20 µM; hit rate 0.78% among 350,000; AID 504690;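 active = inhibition reaching at least a set limit at 20 µM in the primary screen, cut at about 59% in these data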;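 also: 0% = DMSO wells with substrate and 100% = DMSO wells lacking glucose-6-phosphate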
PfM18AAP inh-1: PfM18AAP enzyme inhibition | recombinant PfM18AAP, H-Glu-NHMec fluorogenic cleavage | inhibition, % at 7.35 µM | hit rate 1.2% among 290,000 | AID 1822;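 active = inhibition above the campaign mean inhibition over all tested compounds plus 3 SD, cut at about 28% in these data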;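 also: 0% = plate median of test compound wells and 100% = 2 mM ZnCl2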
PfM18AAP inh-2: PfM18AAP inhibition, confirmation; shares compounds with PfM18AAP inh-1; recombinant PfM18AAP, H-Glu-NHMec fluorogenic cleavage; inhibition, % at 7.35 µM; hit rate 28% among 2,400; AID 2170;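 active = mean inhibition over replicate wells above the hit cutoff set for the earlier primary screen, cut at about 29% in these data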;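 also: 0% = median of test compound wells and 100% = 2 mM ZnCl2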
CTSL1 confirm: counter-screen for PFM18AAP inhibitors: confirmation of human cathepsin L inhibitors; shares compounds with PfM18AAP inh-1; purified cathepsin L1, Z-Leu-Arg-MCA fluorescence; inhibition, % at 5.96 µM; 2,400 tested, under 10 active; AID 2178;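 active = average inhibition across replicates above the hit cutoff set in the earlier primary screen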;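 also: 0% = median of test compound wells and 100% = Z-Phe-Ala-diazomethylketone 1 µM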
An asterisk follows results filed as active; nt = no result shown.

SMILES	PHOSPHO1 block	H9c2 protect	ALR H2O2 inh	PfG6PD inh	PfM18AAP inh-1	PfM18AAP inh-2	CTSL1 confirm
O=C1/C(=C/c2ccncc2)SC(=S)N1Nc1ccccc1	27	11	99*	8	32*	10	-6
FC(F)Oc1ccc(/C=N/n2c(Cc3ccc(Br)cc3)n[nH]c2=S)cc1	31	-3	65	52	46*	-5	0
S=C(NCCCN1CCOCC1)Nc1ccc(N2CCOCC2)cc1	-13	0	nt	-13	2	nt	nt
NC(=O)c1sc2nc3c(c(-c4ccco4)c2c1N)CCC3	51	13	-21	9	33*	-27	-5
O=c1c2cn[nH]c2[nH]c(=S)n1-c1ccccc1F	18	4	10	51	57*	-1	-5
CC/C(CC(=O)C(F)(F)F)=N\NC(=O)/C(C#N)=C/N(C)C	37	2	1	4	43*	-54	8
Cc1cc(C)c2c(=O)n(CC(=O)N3CCC(Cc4ccccc4)CC3)sc2n1	-28	nt	nt	nt	56*	22	1
CCC(CC)C(=O)N(C)c1c(C)nc2c(OCc3cccc(OC)c3)cccn12	nt	-2	nt	nt	nt	nt	nt
O=C(NNC(=O)c1ccco1)c1ccccc1	-6	1	-1	5	-7	nt	nt
COc1ccc(CN(C)CCCn2ccc(NC(=O)OCc3ccccc3)nc2=O)cc1OC	nt	8	nt	20	nt	nt	nt
COC(=O)c1ccccc1-c1ccc(/C=N/NC(N)=O)o1	32	5	-11	23	-2	nt	nt
COc1ccc(/C=N/Nc2ncc(Br)cn2)c(OC)c1	51	-6	-7	-8	38*	-47	-3
Cc1ccc(C)c(S(=O)(=O)Nc2ccc(O)c(Sc3ncn[nH]3)c2)c1	22	0	99*	23	39*	15	1
O=C(CNS(=O)(=O)c1ccccc1)NNC(=O)C(Cl)Cl	28	5	0	-1	50*	27	9
COc1cc(C(=S)N2CCCCC2)ccc1O	34	8	82*	4	36*	-22	-4
O=C(CN(C1CCCCC1)S(=O)(=O)c1ccc(F)cc1)NCC1CCCO1 (stereo not given)	nt	-33	nt	16	nt	nt	nt
O=C(NC(=S)Nn1cnnc1)c1ccc(F)cc1Cl	0	2	3	23	78*	55*	-3
COc1ccc(C(CNC(=O)c2cc(S(=O)(=O)N3CCN(c4ccccc4)CC3)ccc2Cl)N(C)C)cc1 (stereo not given)	nt	-6	21	-5	nt	nt	nt
COc1cc(-c2nc3ccccn3c2NCC2CCCO2)ccc1O (stereo not given)	3	5	99*	11	32*	34*	1
O=c1cc(-c2ccccc2Cl)oc2cccc(O)c12	-16	-5	2	1	0	nt	nt
Cc1nnc(NC(=O)c2ccc3c(c2)OCO3)s1	44	-7	0	17	11	nt	nt
COc1ccccc1N1CCN(Cc2ccc(O)c3ncccc23)CC1	40	37	4	-16	10	nt	nt
COc1ccc(Nc2nc(N/N=C/c3ccc(N(C)C)cc3)nc(C)c2[N+](=O)[O-])cc1	-2	1	-1	-4	49*	-53	-1
O=C1CCCCCCC1Sc1ccccc1[N+](=O)[O-] (stereo not given)	21	5	nt	16	38*	-48	0
Cc1ccc2oc(-c3cccc(N)c3)nc2c1	-7	-21	-12	26	5	nt	nt
SMILES	PHOSPHO1 block	H9c2 protect	ALR H2O2 inh	PfG6PD inh	PfM18AAP inh-1	PfM18AAP inh-2	CTSL1 confirm
COc1cc(/C=N\Nc2nncn2N)ccc1OC(C)=O	nt	-7	26	33	53*	-4	5
N#C/C(=C\c1ccc(O)c(O)c1)C(=O)NCCCc1ccccc1	-14	89*	nt	-36	34*	-9	-3
CCOC(=O)CC(=O)NC(C)(C)CCCCC(C)(C)NC(=O)CC(=O)OCC	27	-4	-4	1	-4	nt	nt
O=C(CSc1n[nH]c(-c2ccccc2F)n1)Nc1cc(F)ccc1F	nt	-4	1	8	nt	nt	nt
COc1ccc(CNC(=O)c2c(-c3c(F)cccc3Cl)noc2C)cc1	34	-4	-4	5	-1	nt	nt
COc1ccc(S(=O)(=O)NCC(c2ccc(F)cc2)N2CCN(C)CC2)cc1 (stereo not given)	nt	0	nt	7	nt	nt	nt
CC(C)c1nc2sc3c(NCc4ccccc4)ncnc3c2c2c1COC(C)(C)C2	2	-13	30	-4	8	nt	nt
CC1CCCC(C)N1/N=C/c1ccc(O)c(O)c1 (stereo not given)	54	42	99*	21	64*	46*	1
CC(Sc1nnnn1-c1ccc(Cl)cc1)C(=O)NCC(=O)Nc1ccc(F)c(F)c1F (stereo not given)	6	-2	1	-11	1	nt	nt
Cc1cc(C)cc(C(=O)n2cnnc2N)c1	0	1	8	-5	48*	59*	5
CC(C)[C@H](NC(=O)c1nn(Cc2ccccc2)c(=O)c2ccccc12)C(=O)O	28	22	-2	-10	36*	-41	2
N#C/C(=C/c1ccc(O)c(O)c1)c1nc2ccccc2[nH]1	11	39	90*	-10	62*	43*	-1
COCCNC(=S)NNc1ccccc1[N+](=O)[O-]	-58	4	11	11	61*	61*	3
O=C1OC(Sc2ccccc2)(c2ccccc2)c2ccccc21 (stereo not given)	nt	-8	nt	37	nt	nt	nt
CC(C)/C=C(/C(=O)c1ccc(Cl)cc1Cl)n1cncn1	24	1	97*	-3	49*	5	1
COc1ccccc1-n1cc(-c2ccc([N+](=O)[O-])cc2)[nH]c1=S	16	-1	1	39	32*	22	-1
COc1ccc2[nH]cc(CCNC(=O)/C=C/[C@H]3O[C@@H](n4cnc5c(NC(=O)c6ccccc6)ncnc54)[C@H](O)[C@@H]3O)c2c1	nt	-3	nt	nt	nt	nt	nt
CCOC(=O)C1=C(CS(=O)(=O)c2ccc(F)cc2)NC(=O)NC1c1ccc(O)c(O)c1 (stereo not given)	22	3	30	-16	79*	62*	-9
O=C(O)c1ccc(S(=O)(=O)Nc2cccc(CP(=O)(c3ccccc3)c3ccccc3)c2)cc1	-18	-4	-3	-27	-9	nt	nt
COc1cc(/C=N/Nc2ccccc2C(F)(F)F)ccc1O	41	-1	12	36	39*	-13	0
CCCNC(=S)Nc1ccc(CC(=O)OC)cc1	-4	-1	2	2	7	nt	nt
Cc1[nH]c2c(C)cccc2c(=O)c1CN1CCCCCC1	nt	1	0	15	-3	nt	nt
COc1ccccc1-c1nn2c(-c3ccccc3Cl)nnc2s1	-5	nt	nt	nt	nt	nt	nt
O=C(Cc1ccccn1)c1ccncc1	nt	0	nt	-15	nt	nt	nt
COc1ccccc1N1CCN(C(=S)Nc2ccc(S(=O)(=O)N3CCOCC3)cc2)CC1	-8	-11	18	15	32*	-48	2

Compound activity from PubChem.
